Experimental data as given in PubChem BioAssay.
Records with an inconclusive call do not appear. Calls of active or inactive are those of the source.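 Rule for the calls, unless noted: active = normalized viability below 100% at a tested concentration; inactive = the rest.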

Legend:
[1] = growth inhibition of DIPG glioma cells, dose response, cell-based, SU-DIPG-XVII, MIPE5.0, CellTiter-Glo, qHTS (AID 1347060; cut-off not given, nearly all actives have AC50 up to about 26 µM;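 for AC50: cells exposed to compound for 48 hours before viability readout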); settings: SU-DIPG-XVII viability, CellTiter-Glo ATP luminescence
[2] = growth inhibition of DIPG glioma cells, dose response, cell-based, SU-DIPG-XIII, MIPE4.0, CellTiter-Glo, qHTS (AID 1347061; cut-off not given, nearly all actives have AC50 up to about 37 µM;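 note: cells exposed to compound for 48 hours before readout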); settings: SU-DIPG-XIII viability, CellTiter-Glo ATP luminescence
[3] = growth inhibition of DIPG glioma cells, dose response, cell-based, JHH-DIPG-1, MIPE4.0, CellTiter-Glo, qHTS (AID 1347062; cut-off not given, nearly all actives have AC50 up to about 27 µM;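 for AC50: cells exposed to compound for two days before readout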); settings: JHH-DIPG-1 viability, CellTiter-Glo ATP luminescence
[4] = growth inhibition of DIPG glioma cells, dose response, cell-based, SU-DIPG-IV, MIPE4.0, CellTiter-Glo, qHTS (AID 1347063; cut-off not given, nearly all actives have AC50 up to about 30 µM;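 note: compound exposure lasted 48 hours before the viability readout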); settings: SU-DIPG-IV viability, CellTiter-Glo ATP luminescence
[5] = growth inhibition of DIPG glioma cells, dose response, cell-based, SU-DIPG-XIII, MIPE5.0, CellTiter-Glo, qHTS (AID 1347064; cut-off not given, nearly all actives have AC50 up to about 23 µM;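 for AC50: cells exposed to compound for 48 hours before the viability read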); settings: SU-DIPG-XIII viability, CellTiter-Glo ATP luminescence
[6] = viability loss in pontine glioma line – cell-based, SU-DIPG-XXV, MIPE5.0, CellTiter-Glo, qHTS, dose response (AID 1347065; cut-off not given, nearly all actives have AC50 up to about 26 µM;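 note: cells exposed to compound for 48 hours before ATP readout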); settings: CellTiter-Glo ATP luminescence
[7] = JHH-DIPG-1 glioma cell viability, MIPE5.0 library, CellTiter-Glo luminescence, qHTS (AID 1347067; cut-off not given, nearly all actives have AC50 up to about 26 µM;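 note: cells exposed to compound for 48 hours before readout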); settings: JHH-DIPG-1 glioma viability, CellTiter-Glo ATP luminescence
[8] = SU-DIPG-XXV glioma cell viability, MIPE5.0 library, qHTS (AID 1347068; cut-off not given, nearly all actives have IC50 up to about 30 µM;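 for IC50: cells exposed to compound for 48 hours before viability readout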)
[9] = sensitizers of A549 cells to miR-34 induction, primary screen, imaging, A549 dox-inducible miR-34, nuclei and caspase counts (AID 1347080;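 active = compounds whose cell count with miR-34 switched on is under 0.7 times the count with it off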); settings: A549 miR-34 inducible, Hoechst nuclei count, 48 h
[10] = survival rescue of mitochondrial mutant cells in low glucose, primary screen, MELAS cybrids, Rieske KO mouse fibroblasts, CellTiter-Glo (AID 1508586;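 active = mean z-score across replicates of 1.96 or higher in either the MELAS or the Rieske mutant cell line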;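 note: z relative to plate mean and SD of compound and empty wells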)
[11] = SU-DIPG-VI glioma cell viability, MIPE4.0 library, CellTiter-Glo luminescence, qHTS (AID 1347066; cut-off not given, nearly all actives have AC50 up to about 30 µM;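 note: cells exposed to compound for 48 hours before readout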); settings: CellTiter-Glo ATP luminescence
[12] = modifiers of HSF1 nuclear foci, imaging, Selleck Cancer Library (AID 1347162; in the data active = plate-normalised HSF1 focus index below about 0.46); settings: human cells, at 10 µM; SSMD: measured here: HSF1 foci SSMD mean; cell count: measured here: cell number; plate-normalised HSF1 focus index: stronger effect = lower value
[13] = ovarian cancer cell viability with rucaparib, profiling panel, oncology-focused library, rucaparib conditional (AID 1508598); settings: patient-derived ovarian cancer cells, CellTiter-Glo viability, 144 h, stronger effect = lower value
[14] = stronger effect = lower value, cell number ratio, induced over uninduced
[15] = measured here: relative caspase fold change +Dox/-Dox
[16] = measured here: total cells with miR-34 induction, stronger effect = lower value
[17] = measured here: total cells without miR-34 induction
[18] = MELAS cybrid survival, CellTiter-Glo 48 h, stronger effect = higher value
[19] = Rieske KO mouse fibroblast survival, CellTiter-Glo 72 h
[20] = at 0.000305 µM, OCI-C5x cells, with rucaparib 10 µM, 100% = cells with rucaparib alone
[21] = at 0.000305 µM, OCI-C5x cells, without rucaparib
[22] = at 0.000305 µM, OCI-P5x cells, with rucaparib 20 µM, 100% = cells with rucaparib alone
[23] = at 0.000305 µM, OCI-P5x cells, without rucaparib
[24] = at 0.00122 µM, OCI-C5x cells, with rucaparib 10 µM, 100% = cells with rucaparib alone
[25] = at 0.00122 µM, OCI-C5x cells, without rucaparib
[26] = at 0.00122 µM, OCI-P5x cells, with rucaparib 20 µM, 100% = cells with rucaparib alone
[27] = at 0.00122 µM, OCI-P5x cells, without rucaparib
[28] = at 0.00488 µM, OCI-C5x cells, with rucaparib 10 µM, 100% = cells with rucaparib alone
[29] = at 0.00488 µM, OCI-C5x cells, without rucaparib
[30] = at 0.00488 µM, OCI-P5x cells, with rucaparib 20 µM, 100% = cells with rucaparib alone
[31] = at 0.00488 µM, OCI-P5x cells, without rucaparib
[32] = at 0.0195 µM, OCI-C5x cells, with rucaparib 10 µM, 100% = cells with rucaparib alone
[33] = at 0.0195 µM, OCI-C5x cells, without rucaparib
[34] = at 0.0195 µM, OCI-P5x cells, with rucaparib 20 µM, 100% = cells with rucaparib alone
[35] = at 0.0195 µM, OCI-P5x cells, without rucaparib
[36] = at 0.0781 µM, OCI-C5x cells, with rucaparib 10 µM, 100% = cells with rucaparib alone
[37] = at 0.0781 µM, OCI-C5x cells, without rucaparib
[38] = at 0.0781 µM, OCI-P5x cells, with rucaparib 20 µM, 100% = cells with rucaparib alone
[39] = at 0.0781 µM, OCI-P5x cells, without rucaparib
[40] = at 0.313 µM, OCI-C5x cells, with rucaparib 10 µM, 100% = cells with rucaparib alone
[41] = at 0.313 µM, OCI-C5x cells, without rucaparib
[42] = at 0.313 µM, OCI-P5x cells, with rucaparib 20 µM, 100% = cells with rucaparib alone
[43] = at 0.313 µM, OCI-P5x cells, without rucaparib
[44] = at 1.25 µM, OCI-C5x cells, with rucaparib 10 µM, 100% = cells with rucaparib alone
[45] = at 1.25 µM, OCI-C5x cells, without rucaparib
[46] = at 1.25 µM, OCI-P5x cells, with rucaparib 20 µM, 100% = cells with rucaparib alone
[47] = at 1.25 µM, OCI-P5x cells, without rucaparib
[48] = at 5 µM, OCI-C5x cells, with rucaparib 10 µM, 100% = cells with rucaparib alone
[49] = at 5 µM, OCI-C5x cells, without rucaparib
[50] = at 5 µM, OCI-P5x cells, with rucaparib 20 µM, 100% = cells with rucaparib alone
[51] = at 5 µM, OCI-P5x cells, without rucaparib

O=C1c2cccc(O)c2C(=O)c2c(O)cc(CO)cc21
7900: cell count [9, 16]
0.691: fold change [9, 15]
8280: cell count [9, 17]
inactive: outcome [1] | outcome [2] | outcome [3] | outcome [4] | outcome [5] | outcome [6] | outcome [7] | outcome [8] | fold change [9, 14] 0.954 | z-score [10, 18] -0.27
0.836: z-score [10, 19]

COc1ccc(-n2nc(C(N)=O)c3c2C(=O)N(c2ccc(N4CCCCC4=O)cc2)CC3)cc1
inactive: outcome [1] | outcome [2] | outcome [3] | outcome [4] | outcome [5] | outcome [6] | outcome [11] | outcome [7] | fold change [9, 14] 0.908 | z-score [10, 18] -0.515
8080: cell count [9, 16]
-0.309: z-score [10, 19]
8900: cell count [9, 17]
0.921: fold change [9, 15]

CC(C)(O)c1cc2nc(-c3cnc(N)nc3)nc(N3CCOCC3)c2s1
active: AC50 [1] 1180 nM | AC50 [2] 590 nM | AC50 [3] 833 nM | AC50 [4] 52.6 nM | AC50 [5] 1050 nM | AC50 [6] 417 nM | AC50 [11] 148 nM | IC50 [8] 1180 nM

Cc1cc(Nc2ncc3c(n2)N(C)C(=O)N(c2cc(NC(=O)c4cccc(C(F)(F)F)c4)ccc2C)C3)n(C)n1
active: AC50 [1] 118 nM | AC50 [2] 1480 nM | AC50 [3] 418 nM | AC50 [4] 209 nM | AC50 [5] 105 nM | AC50 [6] 59 nM | AC50 [7] 263 nM | IC50 [8] 209 nM

CCOc1ccn(-c2ccc(F)cc2)c(=O)c1C(=O)Nc1ccc(Oc2ccnc(N)c2Cl)c(F)c1
4210: cell count [9, 17]
5080: cell count [9, 16]
-0.0407: z-score [10, 19]
active: AC50 [4] 18700 nM | AC50 [6] 11800 nM | viability [13, 26] 99.9% | viability [13, 42] 91.8% | viability [13, 46] 88.6% | viability [13, 47] 97.3% | viability [13, 50] 65.2% | viability [13, 51] 96.2%
7130: cell count [12]
2.9: SSMD [12]
inactive: outcome [1] | outcome [2] | outcome [3] | outcome [5] | outcome [11] | outcome [8] | fold change [9, 14] 1.21 | plate-normalised HSF1 focus index [12] 1.11 | z-score [10, 18] -0.348 | viability [13, 20] 118% | viability [13, 21] 124% | viability [13, 22] 109% | viability [13, 23] 129% | viability [13, 24] 125% | viability [13, 25] 134% | viability [13, 27] 120% | viability [13, 28] 113% | viability [13, 29] 120% | viability [13, 30] 103% | viability [13, 31] 117% | viability [13, 32] 116% | viability [13, 33] 118% | viability [13, 34] 101% | viability [13, 35] 114% | viability [13, 36] 110% | viability [13, 37] 138% | viability [13, 38] 107% | viability [13, 39] 116% | viability [13, 40] 129% | viability [13, 41] 128% | viability [13, 43] 106% | viability [13, 44] 135% | viability [13, 45] 120% | viability [13, 48] 133% | viability [13, 49] 135%
0.507: fold change [9, 15]

COc1cc2ncnc(Nc3ccc(F)c(Cl)c3)c2cc1NC(=O)/C=C/CN1CCCCC1
6970: cell count [12]
1.69: SSMD [12]
active: AC50 [1] 14800 nM | AC50 [3] 18700 nM | AC50 [4] 20900 nM | AC50 [5] 18600 nM | AC50 [6] 9340 nM | AC50 [11] 20900 nM | IC50 [8] 10500 nM
inactive: outcome [2] | plate-normalised HSF1 focus index [12] 1.09

CC(=O)Nc1cccc(-n2c(=O)n(C3CC3)c(=O)c3c(Nc4ccc(I)cc4F)n(C)c(=O)c(C)c32)c1
3760: cell count [9, 17]
3.07: SSMD [12]
6560: cell count [12]
-0.112: z-score [10, 19]
active: AC50 [1] 83.3 nM | AC50 [2] 235 nM | AC50 [3] 209 nM | AC50 [4] 3320 nM | AC50 [5] 83.3 nM | AC50 [6] 105 nM | AC50 [7] 41.7 nM | viability [13, 26] 89.6% | viability [13, 27] 89.5% | viability [13, 30] 75% | viability [13, 31] 74.2% | viability [13, 34] 72.4% | viability [13, 35] 76.7% | viability [13, 36] 88% | viability [13, 37] 88.8% | viability [13, 38] 51.6% | viability [13, 39] 55% | viability [13, 40] 73.7% | viability [13, 41] 82.7% | viability [13, 42] 44.7% | viability [13, 43] 53.7% | viability [13, 44] 45.5% | viability [13, 45] 78.2% | viability [13, 46] 36.4% | viability [13, 47] 37.4% | viability [13, 48] 41.3% | viability [13, 49] 52.7% | viability [13, 50] 30.4% | viability [13, 51] 34.2%
inactive: outcome [11] | fold change [9, 14] 1.15 | plate-normalised HSF1 focus index [12] 1.16 | z-score [10, 18] -0.421 | viability [13, 20] 123% | viability [13, 21] 120% | viability [13, 22] 109% | viability [13, 23] 102% | viability [13, 24] 102% | viability [13, 25] 122% | viability [13, 28] 105% | viability [13, 29] 113% | viability [13, 32] 111% | viability [13, 33] 109%
0.672: fold change [9, 15]
4330: cell count [9, 16]
